According to PubChem BioAssay (Tox21):
Results filed as inconclusive are left out. Calls of active or inactive are those of the source. Unless noted, calls follow the shape of the dose curve; as a rule, active = well fitted curve in the direction sought with a large enough effect in the repeat runs; inconclusive = weak or mixed curves; inactive = no such curve, though single readings can be large; an effect the other way counts as inactive or inconclusive.

What was measured:
[1] = A CellTox Green Cytotoxicity Assay to monitor cytotoxicity in HepG2 cells - 8 hour (AID 1224890); details: CellTox Green fluorescence; series mostly up to 76.8 µM; also: nearly all actives have a fitted effect of over 45% in size
Summary of the method: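 Real-time cytotoxicity: fluorescence of a cell-impermeant cyanine dye binding DNA of dead HepG2 cells, measured repeatedly (0–40 h) during compound exposure at 37 C. Cells seeded 600/well with reagent, dosed after 5 h.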

[2] = qHTS assay to identify small molecule antagonists of the estrogen receptor alpha (ER-alpha) signaling pathway using the BG1 cell line in the presence of 0.1 nM 17-beta-estradiol - cell viability counter screen (AID 1259241); details: VM7Luc4E2 (BG1) viability, CellTiter-Fluor protease, 22 h, 0.1 nM estradiol agonist added; series mostly up to 92.4 µM; also: nearly all actives have a fitted effect of over 40% in size
Summary of the method: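 Following 5 days in phenol red-free medium with charcoal-stripped serum, VM7Luc4E2 cells received test compounds alongside 0.1 nM 17beta-estradiol (final) at 37C for 22 hr. Live cells were then quantified via protease-substrate fluorescence.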

[3] = qHTS assay to identify small molecule antagonists of the androgen receptor (AR) signaling pathway using the MDA cell line in the presence of 0.5 nM R1881 - cell viability counter screen (AID 1259242); details: MDA-kb2 viability, CellTiter-Fluor protease fluorescence, 16 h; series mostly up to 92.4 µM; also: nearly all actives have a fitted effect of over 45% in size
Summary of the method: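 Live-cell protease activity was measured by CellTiter-Fluor fluorescence after 30 min. Before that, MDA-kb2 MMTV-luciferase cells had 16 hr at 37C without CO2, exposed to test compounds and 0.5 nM R1881 final.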

[4] = target: Estrogen receptor (Homo sapiens) (UniProt P03372); assay: qHTS assay to identify small molecule antagonists of the estrogen receptor alpha (ER-alpha) signaling pathway using the BG1 cell line in the presence of 0.1 nM 17-beta-estradiol (AID 1259244); details: VM7Luc4E2 (BG1) ERE-luciferase, antagonist mode, 0.1 nM E2, 22 h; series mostly up to 92.4 µM; also: nearly all actives have a fitted effect of over 50% in size
Sequence of Estrogen receptor (Homo sapiens) (P03372 whole entry, looked up): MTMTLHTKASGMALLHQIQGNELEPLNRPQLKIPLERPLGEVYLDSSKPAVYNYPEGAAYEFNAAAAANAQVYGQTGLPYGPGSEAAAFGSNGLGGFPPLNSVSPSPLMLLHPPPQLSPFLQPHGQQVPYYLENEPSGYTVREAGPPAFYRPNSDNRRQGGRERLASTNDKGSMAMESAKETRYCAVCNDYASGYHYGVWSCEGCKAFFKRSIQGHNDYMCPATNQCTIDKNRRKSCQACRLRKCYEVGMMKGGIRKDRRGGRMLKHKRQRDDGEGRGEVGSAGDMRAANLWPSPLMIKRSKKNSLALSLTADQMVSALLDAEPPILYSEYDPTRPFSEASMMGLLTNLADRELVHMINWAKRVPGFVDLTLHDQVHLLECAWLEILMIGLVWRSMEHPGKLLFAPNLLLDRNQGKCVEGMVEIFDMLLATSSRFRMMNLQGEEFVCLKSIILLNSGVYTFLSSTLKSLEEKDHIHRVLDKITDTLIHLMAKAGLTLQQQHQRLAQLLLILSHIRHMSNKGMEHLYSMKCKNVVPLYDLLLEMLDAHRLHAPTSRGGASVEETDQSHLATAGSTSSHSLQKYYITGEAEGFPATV
Summary of the method: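 Luciferase luminescence (ONE-Glo, 30 min at room temperature) was read after 22 hr at 37C exposure to compounds plus 17beta-estradiol at 0.1 nM final. Cells were VM7Luc4E2 with endogenous ER-alpha and an ERE-driven luciferase, pre-cultured 5 days in hormone-depleted medium.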

[5] = qHTS assay to identify small molecule HDAC inhibitors (AID 1259364); details: HCT-116 HDAC-Glo I/II luminescence, 2 h; series mostly up to 92.4 µM; also: top concentration of the series differs between compounds; nearly all actives have a fitted effect of over 45% in size
Summary of the method: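 Luminescence read after 30 min room-temperature HDAC-Glo incubation measures cellular class I/II HDAC activity. Compounds were applied for 2 hr at 37 C to HCT-116 wild-type cells seeded the day before.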

[6] = qHTS assay to identify small molecule HDAC inhibitors - cell viability counter screen (AID 1259365); details: HCT-116 viability, CellTiter-Glo ATP luminescence, 2 h; series mostly up to 92.4 µM; also: nearly all actives have a fitted effect of over 50% in size
Summary of the method: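 HCT-116 wild-type, overnight attachment; 2hr drug exposure, 37C; CellTiter-Glo luminescent ATP readout after 30min RT.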

[7] = qHTS assay to identify small molecule agonists of the sonic hedgehog signaling (Shh) pathway - cell viability counter screen (AID 1259366); details: NIH/3T3 Gli1-Luc viability, CellTiter-Fluor, 24 h; series mostly up to 92.4 µM; also: nearly all actives have a fitted effect of over 50% in size
Summary of the method: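 Compounds in DMSO were pin-transferred onto 3T3 Gli1-Luc cells that had settled 4hr; plates then stood 24hr at 37C and 5% CO2. One hour before the end, CellTiter-Fluor was added and fluorescence recorded.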

[8] = qHTS assay to identify small molecule antagonists of the sonic hedgehog signaling (Shh) pathway - cell viability counter screen (AID 1259367); details: NIH/3T3 Gli1-Luc viability, CellTiter-Fluor, 24 h; series mostly up to 92.4 µM; also: nearly all actives have a fitted effect of over 55% in size
Summary of the method: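 Viability was read by CellTiter-Fluor fluorescence in the same wells, reagent added 23 hr into compound treatment and incubated 1 hr at 37C. The 3T3 Gli1-Luc reporter cells (2,000/well) received conditioned medium after compound and ran 24 hr.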

[9] = qHTS assay to identify small molecule agonists of the sonic hedgehog signaling (Shh) pathway (AID 1259368; calls by dose curve;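 also: NIH/3T3-derived 3T3Gli1-Luc cells carrying a stable Gli1-driven firefly luciferase reporter; nearly all actives have a fitted effect of over 15% in size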); details: NIH/3T3 Gli1-Luc reporter, luciferase, 24 h; series mostly up to 92.4 µM
Summary of the method: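 Luminescence was read after 30 min at room temperature with luciferase reagent. Before that, 3T3Gli1-Luc cells (NIH/3T3 clone, stable Gli1-Luc reporter; 2,000/well) were exposed to compounds for 24 hr at 37C, 5% CO2, compounds being added 4 hr post-plating.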

[10] = target: Estrogen receptor beta (Homo sapiens) (UniProt Q92731); assay: qHTS assay to identify small molecule agonists of the estrogen receptor beta (ER-beta) signaling pathway (AID 1259377; active = well fitted activation curve with a large enough effect in the signal ratio in the repeat runs, not every such curve was filed as active; the % refers to the signal ratio); details: ER-beta-UAS-bla HEK293T, beta-lactamase FRET ratio, 16 h; series mostly up to 92.4 µM
Sequence of Estrogen receptor beta (Homo sapiens) (Q92731 whole entry, looked up): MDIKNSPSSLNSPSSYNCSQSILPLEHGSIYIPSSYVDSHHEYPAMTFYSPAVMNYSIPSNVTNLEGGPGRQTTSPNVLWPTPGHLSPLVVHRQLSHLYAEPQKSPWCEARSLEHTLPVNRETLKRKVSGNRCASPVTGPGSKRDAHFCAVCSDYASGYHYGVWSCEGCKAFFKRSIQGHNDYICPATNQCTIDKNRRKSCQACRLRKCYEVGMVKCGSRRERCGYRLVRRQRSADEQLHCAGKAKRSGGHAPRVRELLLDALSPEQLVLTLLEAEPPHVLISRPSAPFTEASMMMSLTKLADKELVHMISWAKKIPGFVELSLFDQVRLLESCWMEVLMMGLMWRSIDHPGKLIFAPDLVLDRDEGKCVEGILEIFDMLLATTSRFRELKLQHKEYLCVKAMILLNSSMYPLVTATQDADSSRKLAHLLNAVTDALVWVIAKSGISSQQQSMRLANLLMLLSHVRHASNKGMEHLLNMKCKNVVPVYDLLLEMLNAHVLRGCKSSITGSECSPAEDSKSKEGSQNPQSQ
Summary of the method: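 qHTS in ER-beta-UAS-bla HEK293T cells: 6 hr settling, then 16 hr compound at 37C, then LiveBLAzer substrate 2 h at RT before fluorescence reading.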

[11] = target: Estrogen receptor beta (Homo sapiens) (UniProt Q92731); assay: qHTS assay to identify small molecule antagonists of the estrogen receptor beta (ER-beta) signaling pathway (AID 1259378; active = well fitted inhibition curve with a large enough effect in the signal ratio in the repeat runs, not every such curve was filed as active; the % refers to the signal ratio; also: potency is read from the fitted curve at half-maximal effect); details: ER-beta-UAS-bla HEK293T, beta-lactamase FRET ratio, 16 h; series mostly up to 92.4 µM
Summary of the method: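 Antagonist mode: compounds added to beta-lactamase reporter HEK293T ER-beta-UAS cells stimulated with E2 (1nM final), 16 hr at 37C. LiveBLAzer B/G FRET substrate, 2 hours room temperature, fluorescence read-out.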

[12] = qHTS assay to identify small molecule agonists of the androgen receptor (AR) signaling pathway in the presence of an antagonist - cell viability counter screen (AID 1259379); details: MDA-kb2 viability, CellTiter-Fluor, 16 h; series mostly up to 92.4 µM;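 also: MDA-kb2 human breast cancer cells carrying an MMTV luciferase reporter; nearly all actives have a fitted effect of over 25% in size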
Summary of the method: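 Cytotoxicity counter-screen run in the same wells as the nilutamide-challenged (3.0 µM final) AR agonist assay in MDA-kb2 cells. Compounds tested at 15 concentrations for 16 h, 37 °C without CO2; CellTiter-Fluor fluorescence read.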

[13] = qHTS assay to identify small molecule antagonists of the estrogen receptor beta (ER-beta) signaling pathway - cell viability counter screen (AID 1259382); details: ER-beta-UAS-bla HEK293T viability, CellTiter-Glo luminescence, 16 h; series mostly up to 92.4 µM;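 also: HEK293T cells carrying ER-beta-UAS-bla reporter stimulated with estradiol; nearly all actives have a fitted effect of over 55% in size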
Summary of the method: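 Cytotoxicity was measured in the same wells by CellTiter-Glo luminescence after 30 min at room temperature. Cells were ER-beta-bla HEK293T in charcoal-stripped serum, given compound together with 1 nM E2 and incubated 16 h at 37C.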

[14] = target: Estrogen receptor (Homo sapiens) (UniProt P03372); assay: qHTS assay to identify small molecule agonists of the estrogen receptor alpha (ER-alpha) signaling pathway in the presence of an antagonist (AID 1259383; calls by dose curve; also: nearly all actives have a fitted effect of over 15% in size; also: potency is read from the fitted curve at half-maximal effect; as to activation: top concentration of the series differs between compounds); details: VM7Luc4E2 cells, ERE-luciferase, +ICI-182,780, 22 h; series mostly up to 92.4 µM
Summary of the method: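 Agonist-mode confirmation run in the presence of 10.0nM (final) ICI-182,780 antagonist. The reporter was ERE-driven luciferase in VM7Luc4E2 cells, grown in charcoal-stripped serum. Cells were exposed to 15-concentration compound series for 22hr, then ONE-Glo luminescence was read.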

[15] = qHTS assay to identify small molecule agonists of the estrogen receptor beta (ER-beta) signaling pathway - cell viability counter screen (AID 1259380); details: ER-beta-bla HEK293T viability, CellTiter-Glo luminescence, 16 h; series mostly up to 92.4 µM; also: nearly all actives have a fitted effect of over 30% in size
Summary of the method: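 Cell viability counter screen: CellTiter-Glo luminescence (30 min, room temperature) measured in the same wells as the beta-lactamase readout, after 16 hr compound exposure at 37C of ER-beta-bla HEK293T cells in 2% charcoal-stripped FBS medium.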

[16] = qHTS assay to identify small molecule agonists or antagonists of the thyroid stimulating hormone receptor (TSHR) signaling pathway - wild type cell line counter screen (AID 1259384; calls by dose curve); details: HEK293 wild type, cAMP HTRF counter-screen, active compounds read high; series mostly up to 92.4 µM
Summary of the method: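 Counter screen in untransfected Hek293: compounds (15-point titration, triplicate) plus phosphodiesterase inhibitor Ro20-1724 added after 18 h plating; 30 min RT. Intracellular cAMP via competitive d2/cryptate immunoassay, 1 h incubation.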

[17] = qHTS assay to identify small molecule antagonists of the sonic hedgehog signaling (Shh) pathway (AID 1259369; calls by dose curve; also: nearly all actives have a fitted effect of over 45% in size); details: NIH/3T3 Gli1-Luc reporter, Shh antagonist, luminescence 24 h; series mostly up to 92.4 µM
Summary of the method: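 Antagonist mode: compound added to 3T3 Gli1-Luc cells followed by conditioned-medium stimulation, 24 h at 37 C, 5% CO2. Inhibition taken as loss of Gli1-driven luciferase luminescence.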

Measured: Potency

C(=C(c1ccccc1)c1ccccc1)c1ccccc1
active: [11] 1.54 µM | [14] 17.2 µM
not listed: [15] | [16] | [17]
inactive: all other assays above

CC(=O)c1ccc(C)cc1
not listed: [10] | [11] | [17]
inactive: all other assays above

COc1ccc(COC=O)cc1
inactive: all assays above

C=CCOCC(O)CS(=O)(=O)O (centres undefined)
not listed: [11]
inactive: all other assays above

Nc1ncnc2c1ncn2Cc1c(F)cccc1Cl
not listed: [10] | [11] | [17]
inactive: all other assays above

OCC(CO)(CO)COCC(CO)(CO)CO
not listed: [10] | [11] | [17]
inactive: all other assays above

CC1=CC(C)C(C=O)C(C)C1 (centres undefined)
not listed: [10] | [11]
inactive: all other assays above
